# In the library only some 6.3% were active in any assay of this set; here they are far more common.
# tim10-1 inh = growth inhibitors of tim10-1 mutant yeast, primary screen, luminescence, uHTS. S. cerevisiae tim10-1 ts strain growth, BacTiter-Glo, 24 h. 330,000 tested, 2.2% active. inhibition, % at 20 µM. AID 463190, 2010;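 active = inhibition of at least 40%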;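 also: mutant grown at 25 °C; 0% = DMSO wells with yeast and 100% = wells holding no yeast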
# tim23-1 inh = growth inhibitors of tim23-1 mutant yeast, primary screen, luminescence, uHTS. S. cerevisiae tim23-1 growth, BacTiter-Glo luminescence, 24 h. inhibition, % at 20 µM. 330,000 tested, 1.3% active;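 active = growth inhibition of the mutant yeast at or above 50%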;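 also: temperature-sensitive mutant grown at 25 °C; plate controls were DMSO-treated mutant yeast for no effect and medium wells lacking yeast for full effect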
# Mdm2 MdmX PPI = inhibitors of human Mdm2-MdmX association, primary screen, cell-based, luminescence, split luciferase, SaOS-2, uHTS; Protein Mdm4 (Homo sapiens) + E3 ubiquitin-protein ligase Mdm2 (Homo sapiens), …; SaOS-2 split-luciferase Mdm2/MdmX complementation; inhibition, % at 8 µM; 330,000 tested, 3% active;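 active = inhibition of at least 50% at 8 µM in the primary screen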
# MPTP block = mitochondrial permeability transition pore inhibitors, primary screen, biochemical, isolated mouse mitochondria, absorbance | Ca2+ swelling absorbance, 30 min | inhibition, % at 10 µM | 360,000 tested, 1.4% active;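 active = inhibition of 50% or more, scaled per plate between neutral and stimulator controls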;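 also: 0% = DMSO wells given calcium and 100% = 1 mM EGTA wells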
# TIM10 inh = growth inhibitors of isogenic TIM10 control yeast, primary screen, counter-screen for tim10-1 yeast inhibitor project, luminescence, uHTS; S. cerevisiae TIM10 strain growth, BacTiter-Glo luminescence, 24 h; inhibition, % at 10 µM; 330,000 tested, 1.4% active;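 active = inhibition of 40% or more at the single tested concentration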;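 also: wild-type TIM10 isogenic control strain grown at permissive 25 °C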
# tim23-1 conf = tim23-1 mutant yeast growth inhibitors, confirmation, luminescence, single concentration; shares compounds with tim23-1 inh; S. cerevisiae tim23-1 growth, BacTiter-Glo luminescence, 24 h; inhibition, % at 20 µM; 4,400 tested, 83% active; AID 463218, 2010;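 active = inhibition above about 39% in either of two replicate wells at 20 µM, limit read from the data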;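 also: temperature-sensitive tim23-1 mutant grown at 25 °C; 0% = DMSO wells with yeast and 100% = medium wells without yeast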
# The depositor's hits bear a star; . = not tested or not shown.
SMILES,tim10-1 inh,tim23-1 inh,Mdm2 MdmX PPI,MPTP block,TIM10 inh,tim23-1 conf
CC(C)CN1Cc2ccccc2Oc2cc(Br)ccc2S1(=O)=O,18,51*,24,6,-3,24
Cc1ccc(C(=O)SC2=NCCS2)cc1,3,73*,-3,0,26,49*
N#C/C(=C\c1ccccc1)C(=O)Nc1cccnc1,21,50*,5,-1,14,50*
CCN(Cc1ccccc1)C(=O)c1ccc(C)c(S(=O)(=O)N2CCCCC2)c1,23,50*,6,-1,15,38
Cc1cccc(N2CCN(C(C(=O)NCc3ccccc3)c3ccc(C(F)(F)F)cc3)CC2)c1C (centres undefined),.,.,.,2,.,.
Fc1cccc(Cc2c(-c3ccco3)nc3c(Cl)cc(C(F)(F)F)cn23)c1,.,.,.,-3,.,.
COc1c(O)c(=O)n2c3ccccc3c3ccnc1c32,36,62*,16,1,35,78*
O=S1(=O)CC(N2CCCCC2)CN1Cc1cn(Cc2cccc(C(F)(F)F)c2)nn1 (centres undefined),.,.,.,-2,.,.
CCOC(=O)/C(=C/c1ccc(OC(=O)c2ccncc2)cc1)C(C)=O,20,53*,14,-2,27,70*
COc1ccc([C@H]2CC(=O)C=C(c3cccc(Cl)c3)C2)cc1,28,51*,22,-2,28,46*
Cc1cccc(N2C(=O)c3ccc(Br)cc3C2=O)n1,5,56*,15,0,12,45*
CC1(C)Cc2ccccc2-c2nc(NN)[nH]c(=O)c21,36,51*,0,-2,2,36
O=C(NOC(=O)c1ccccc1)c1ccccc1,28,64*,3,1,11,34
Cc1cccc(/C=N/NC(=O)c2ccccc2OCc2cccc(Br)c2)n1,25,51*,-8,0,0,55*
O=C(c1ccc(F)cc1)N(C(=O)c1ccc(F)cc1)c1ncccn1,32,55*,12,-1,33,47*
Nc1cc(S(=O)(=O)N2CCCCC2)ccc1N1CCOCC1,17,-1,14,-2,-1,.
COc1ccc(C(=O)NCCCC2CCCC2)cc1OC1CCN(C(C)C)CC1,.,.,.,1,.,.
CCCCNC(=O)C1(C)CCCCN1C(=O)c1cc(C#N)cs1 (centres undefined),.,.,.,0,.,.
COc1ccccc1NC(=S)N(Cc1ccco1)Cc1cc2cccc(C)c2[nH]c1=O,26,10,-5,0,2,.
O=C(CN1C(=O)c2ccccc2S1(=O)=O)c1ccc(Cl)cc1Cl,32,51*,24,0,8,24
CCCCNC(=O)c1nc(C2CCN(S(=O)(=O)c3c(OC)cccc3OC)CC2)oc1-c1ccccc1,.,.,.,1,.,.
Clc1cccc(CSc2nnc(-c3ccccn3)n2Cc2ccco2)c1,33,52*,24,1,40,57*
Cc1ccc(S(=O)(=O)N2CCOCC2)cc1NC(=O)COC(=O)COc1ccc(C#N)cc1,.,.,.,0,.,.
Cc1nc2ccc(S(=O)(=O)Nc3cc(-c4nc5cccnc5s4)ccc3C)cc2s1,37,60*,-30,0,4,55*
CCC1CCc2sc(C(=O)N3CCCN(C)CC3)cc2C1 (centres undefined),26,-7,5,0,9,.
SMILES,tim10-1 inh,tim23-1 inh,Mdm2 MdmX PPI,MPTP block,TIM10 inh,tim23-1 conf
O=C(NCC[C@@H]1CC[C@@H](NC(=O)c2cnccn2)[C@@H](CO)O1)c1ccc2c(c1)OCO2,.,.,.,1,.,.
O=C1[C@H]2CCC=C[C@H]2[C@H](c2cccc(Br)c2)N1Cc1ccccc1,31,58*,-4,0,37,53*
Oc1ccccc1-c1cc(-c2ccc3c(c2)OCCO3)n[nH]1,31,66*,-127,3,31,-2
O=C(N/N=C/c1ccc([N+](=O)[O-])s1)c1ccncc1,34,63*,30,0,39,67*
O=C(N/N=C/C(Br)=C/c1ccccc1)c1ccncc1,25,28,38,3,13,.
CC(C)n1cc(NC(=O)c2cc(-c3ccccc3)on2)cn1,21,55*,-26,1,26,54*
